Compounds without any hit were thinned out: in the full panel of roughly 79,000, 15% have a hit. Rule as the data show it: active = growth inhibition above about 70%; inactive = the rest.
What was measured:
[1] = NCI Yeast Anticancer Drug Screen. Data for the rad50 strain (AID 155);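 also: 0% = growth of vehicle-only cultures of the same strain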; details: S. cerevisiae rad50 strain growth inhibition; at 50.0 µM; hits give high values
Method in brief: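 Relative growth inhibition (compound vs vehicle) was measured in yeast with a defined repair-gene alteration.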

[2] = NCI Yeast Anticancer Drug Screen. Data for the mec2-1 strain (AID 157); details: S. cerevisiae mec2-1 strain, at 50.0 µM, hits give high values
Method in brief: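 Readout is yeast growth inhibition, normalised to vehicle-treated controls, in the mec2-1 strain exposed to compound.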

[3] = NCI Yeast Anticancer Drug Screen. Data for the sgs1 mgt1 strain (AID 161);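 also: 0% = growth of cultures given vehicle only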; details: S. cerevisiae sgs1 mgt1 strain, at 50.0 µM, hits give high values
Method in brief: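 This yeast growth screen uses a strain with defined DNA-repair lesions; compound-treated growth is compared with vehicle-treated growth.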

[4] = NCI Yeast Anticancer Drug Screen. Data for the cln2 rad14 strain (AID 165);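 also: 0% = growth equal to vehicle treated cultures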; details: S. cerevisiae cln2 rad14 strain, at 50.0 µM, hits give high values
Method in brief: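 Relative to vehicle controls, growth inhibition of compound-treated cln2 rad14 yeast was recorded.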

[5] = NCI Yeast Anticancer Drug Screen. Data for the bub3 strain (AID 167); details: S. cerevisiae bub3 mutant strain, at 50.0 µM, hits give high values
Method in brief: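 Screening used yeast with an engineered genetic alteration affecting cell cycle control. Compound-exposed cultures were compared with vehicle cultures, and reduced growth was taken as inhibition.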

[6] = NCI Yeast Anticancer Drug Screen. Data for the mlh1 rad18 strain (AID 175); details: S. cerevisiae mlh1 rad18 strain growth inhibition; at 50.0 µM; hits give high values
Method in brief: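 Test agents were incubated with a yeast strain of defined genotype (DNA damage repair defect). Inhibition of growth was derived by comparison with vehicle-exposed cultures.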

Measured: growth inhibition

Cc1c(C)c(CN)c(C)c(C)c1CN
inactive: [1] -30.5% | [2] -47% | [3] -16.6% | [4] -24.2% | [5] -43.4% | [6] -31.7%

O=C(O)/C(=C\c1ccccc1[N+](=O)[O-])c1ccccc1
inactive: [1] 35.3% | [2] -3.05% | [3] 7.45% | [4] -30.9% | [5] -1.45% | [6] 47.4%

CC(=O)CC(=O)NCc1ccccc1
inactive: [1] 10.7% | [2] -15.9% | [3] 25% | [4] 17.2% | [5] 1.55% | [6] 5.15%

Cc1cc(O)c(C(c2ccccn2)c2c(O)cc(C)[nH]c2=O)c(=O)[nH]1
inactive: [1] -4.85% | [2] 6.15% | [3] -7.9% | [4] -2.55% | [5] -0.25% | [6] 5%

O=C1c2ccccc2CC1(c1ccccc1)c1ccccc1
inactive: [1] 15.1% | [2] -5% | [3] -6.6% | [4] 10.5% | [5] -9.85% | [6] -7.5%

COc1ccc(NC(=O)CCC2=CC(=O)CC(c3ccccc3)O2)cc1 (stereo unspecified)
inactive: [1] 2.9% | [2] 9.65% | [3] 2.35% | [4] 25.3% | [5] -8.45% | [6] -5.05%

c1ccc([Si](c2ccccc2)(c2cccs2)c2cccs2)cc1
inactive: [1] -8.35% | [2] 6.35% | [3] 12.5% | [4] 7.85% | [5] 3.6% | [6] 26%

O=C(Nc1ccc(I)cc1)c1ccc([N+](=O)[O-])cc1
inactive: [1] 2.3% | [2] -11.1% | [3] -5.05% | [4] -8.2% | [5] 0.35% | [6] -4.5%

CC(C)(Nc1nc2c(ncn2C2OC(CO)C(O)C2O)c(=O)[nH]1)P(=O)(O)O (stereo unspecified)
inactive: [1] 4.4% | [2] -0.4% | [3] 17% | [4] 11.1% | [5] -5.4% | [6] 2.9%

CC(=O)OCC1OC(OC(C)=O)C(NS(=O)(=O)c2ccc(C)cc2)C(OC(C)=O)C1OC(C)=O (stereo unspecified)
inactive: [1] 18.3% | [2] 4.25% | [3] 18.1% | [4] 17.8% | [5] -3.65% | [6] -4.65%

CC(C)C/C(=N\NC(N)=O)C1=CCCCC1
inactive: [1] 10.8% | [2] 4.2% | [3] -1.15% | [4] -40.5% | [5] -0.1% | [6] 11.7%

O=C1NC(=O)C(c2ccsc2)(c2cccs2)N1 (stereo unspecified)
inactive: [1] 20.9% | [2] -9.3% | [3] 1% | [4] 14.3% | [5] 5.05% | [6] -1.65%

CCCCCCCCCCCCOP(=O)(O)OCC(N)C(=O)O (stereo unspecified)
inactive: [1] 10.7% | [2] 9.2% | [3] -11.4% | [4] -39.8% | [5] -18% | [6] -19.3%

CC(=O)c1c[nH]c(=O)c2cc3c(cc12)OCO3
inactive: [1] -42.8% | [2] -14.1% | [3] -7.85% | [4] -10.4% | [5] 12.8% | [6] -8.3%

CSc1ccc2c(=O)c(C(=O)O)c[nH]c2c1
inactive: [1] -0.05% | [2] 15.7% | [3] 5.25% | [4] 1.75% | [5] 10.3% | [6] 5.85%

Cc1cc2c(C)n(Cc3ccc(Cl)cc3Cl)nc2c(C#N)c1C
inactive: [1] -11.2% | [2] -7.05% | [3] -9.6% | [4] 20.2% | [5] -2.45% | [6] -3.9%

O=C1CC(C(=O)O)Cc2c(Br)ccc(O)c21 (stereo unspecified)
inactive: [1] 20.8% | [2] 13.8% | [3] -22.5% | [4] -3.6% | [5] -34% | [6] -44.4%

O=C(N=c1ccc2nc(=O)[nH]n(O)c-2c1)C(F)(F)F
inactive: [1] -12.1% | [2] 5.5% | [3] -13.4% | [4] -10.3% | [5] -46.6% | [6] -32.7%

N#C/C(=C\NC(N)=S)c1nc2ccccc2s1
inactive: [1] -18.1% | [2] 7.15% | [3] -15.8% | [4] 24.8% | [5] -4.25% | [6] -11.7%

CCCCCN(CCCCC)CC(O)c1cccc2c1cc(Br)c1ccccc12 (stereo unspecified)
inactive: [1] 30.7% | [2] 1.55% | [3] 8.7% | [4] 8.45% | [5] 0.85% | [6] 14.7%

COc1ccccc1C(N)c1ccccc1 (stereo unspecified)
inactive: [1] -13.1% | [2] -0.75% | [3] 15.9% | [4] 5.8% | [5] -0.7% | [6] 13.6%

O=C(CCCC(=O)N/N=C/c1cccc([N+](=O)[O-])c1)N/N=C\c1cccc([N+](=O)[O-])c1
inactive: [1] 26.6% | [2] 21.9% | [3] 5.1% | [4] 26.8% | [5] 2.45% | [6] 26.1%

CCN(CC)C1CS(=O)(=O)OC2=C1CSCC2 (stereo unspecified)
inactive: [1] -2.4% | [2] 19.1% | [3] 11.3% | [4] 3.75% | [5] 4.35% | [6] -31.5%

Cc1ccc2c(c1)C(=O)c1cc(C)cc(C(=O)O)c1-2
inactive: [1] -22.6% | [2] -5.05% | [3] 4.5% | [4] -40% | [5] 1.65% | [6] -16.7%

CN1CCC(CC(O)(c2ccccc2)C2CCCCC2)C1 (stereo unspecified)
inactive: [1] -5.9% | [2] -14.1% | [3] -2.3% | [4] -24.4% | [5] 4.2% | [6] -20.9%

COC(=O)c1ccc(C(=O)OC)c2nc3cc(C)ccc3nc12
inactive: [1] -39.1% | [2] -2.3% | [3] -16.2% | [4] 10.1% | [5] 8.65% | [6] 14.4%

CN(C)CCCCl
inactive: [1] -16.1% | [2] -3.05% | [3] 8.75% | [4] -26.8% | [5] -15.5% | [6] -17.3%

COc1ccc2c(c1)Cc1cc(N=[N+]([O-])c3ccc4c(c3)Cc3cc(OC)ccc3-4)ccc1-2
inactive: [1] 8.65% | [2] 1.35% | [3] -17.9% | [4] -80% | [5] 47.5% | [6] 9.85%

O=C1NC2(CCCC2)C(=O)NC12CCCC2
inactive: [1] -21.1% | [2] -22.1% | [3] -1.45% | [4] -13.2% | [5] -26.2% | [6] 1.35%

CCOc1c(OC)cc(-c2nnc(SCCN(CC)CC)o2)cc1OC
inactive: [1] 11.4% | [2] 0.35% | [3] 7.1% | [4] 16.7% | [5] 0.15% | [6] -7.05%

C[C@H](CCC(=O)O[C@@H]1CC[C@@]2(C)C(CC[C@H]3[C@@H]4CC[C@H]([C@H](C)CCc5nc6ccccc6[nH]5)[C@@]4(C)CC[C@@H]32)C1)[C@H]1CC[C@H]2[C@@H]3CCC4C[C@H](O)CC[C@]4(C)[C@H]3CC[C@]12C (stereo partly specified)
inactive: [1] 5.8% | [2] -2.55% | [3] -16.4% | [4] 11.3% | [5] 6.2% | [6] -6.05%

c1ccc(C(c2ccccc2)c2ccccc2)cc1
inactive: [1] -20.6% | [2] -20.4% | [3] -16.1% | [4] -10.3% | [5] -8.7% | [6] -23.6%

CCOc1ccccc1NC(=O)C(=O)Cc1nc2ccccc2s1
inactive: [1] -2.65% | [2] 6.1% | [3] -2% | [4] -6.75% | [5] -0.75% | [6] 2.9%

Cc1cc2c(c3c1c(=O)c1ccccc1n3C)C=CC(C)(C)O2
inactive: [1] -5.05% | [2] -0.2% | [3] 9.95% | [4] 3.35% | [5] 14.4% | [6] -8.9%

c1cc(-c2cc(-c3cc(-c4ccncc4)n[nH]3)[nH]n2)ccn1
inactive: [1] 9.45% | [2] -2.6% | [3] 8.45% | [4] 3.3% | [5] -13.8% | [6] 4.6%

O=C1CCCCCCCS(=O)(=O)C1
inactive: [1] -8.55% | [2] -0.05% | [3] -4.75% | [4] -19.6% | [5] -4.95% | [6] -0.2%

Cc1cc2nn(C3CCCCO3)nc2cc1C (stereo unspecified)
inactive: [1] 1.75% | [2] -20.4% | [3] -21.6% | [4] -25.4% | [5] 8.05% | [6] -46.8%

C=Cn1c2ccccc2c2ccccc21
inactive: [1] 46.9% | [2] 18.9% | [3] 26.9% | [4] 15.2% | [5] -6.75% | [6] -0.55%

O=C(NC(CS)C(=O)O)c1cnc2ccccc2n1 (stereo unspecified)
inactive: [1] -4.8% | [2] -12.9% | [3] 21.2% | [4] -9.9% | [5] 18.6% | [6] 0.3%

COC(=O)CNc1cccc([N+](=O)[O-])c1
inactive: [1] -3.45% | [2] 5.15% | [3] -3.65% | [4] -14.7% | [5] -11.3% | [6] -19.2%

COc1ccc(/C=N/N2CCN(/N=C/c3ccc(OC)c(O)c3)CC2)cc1O
inactive: [1] 22.1% | [2] 4.5% | [3] 15.1% | [4] 28.6% | [5] 1.05% | [6] 9.85%
